# Results from PubChem BioAssay.
# Calls of active or inactive are those of the source.
# Key:
# [1] = test system: Plasmodium falciparum Sir2 (PF13_0152, Sir2A); assay: pfSir2 binders on small-molecule microarrays, primary screen, biochemical, small-molecule microarray, 635 nm fluorescence (AID 1098); settings: small-molecule microarray binding, fluorescence 635 nm; higher = more signal;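 also: score merges spot fluorescence intensity with its signal-to-noise ratio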
# [2] = small-molecule microarray binders of probe aDKK1, primary screen, biochemical, biotinylated probe, 635/667 nm fluorescence (AID 1099); settings: higher = more signal;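 also: score merges 667nm spot fluorescence with signal to noise across triplicate slides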
# [3] = small-molecule microarray binders of probe aCHRDL2, primary screen, biochemical, biotinylated probe, 635/667 nm fluorescence (AID 1100); settings: higher = more signal
# [4] = splicing luciferase reporter signal modulators, primary screen, spliceosome inhibition project, cell-based, HEK293, splice +/- reporter (AID 1101); settings: luminescence, 24 h, higher = more signal, called active from +8 up or from −8 down;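 also: HEK293 cells carrying a splicing-competent luciferase reporter gene; test concentration not given here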
# [5] = molecular target: Fibroblast growth factor 10 (Homo sapiens) (UniProt O15520); assay: FGF10 binders on small-molecule microarrays, primary screen, biochemical, small-molecule microarray, 635 nm fluorescence (AID 1102); settings: FGF10 binding, fluorescence 635 nm, higher = more signal
# Chain of Fibroblast growth factor 10 (Homo sapiens) (O15520 whole entry, looked up): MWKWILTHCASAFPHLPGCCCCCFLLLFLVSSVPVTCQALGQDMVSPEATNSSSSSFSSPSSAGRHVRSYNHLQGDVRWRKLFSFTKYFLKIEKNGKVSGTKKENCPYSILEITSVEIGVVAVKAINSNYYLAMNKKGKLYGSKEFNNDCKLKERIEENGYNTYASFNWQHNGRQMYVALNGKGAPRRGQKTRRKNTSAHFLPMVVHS
# [6] = test system: glycogen synthase kinase-3 (GSK3A per assay name; protocol says GSK3B); assay: GSK3 binders on small-molecule microarrays, primary screen, biochemical, small-molecule microarray, 635 nm fluorescence, GSK3A (AID 1103); settings: small-molecule microarray binding, fluorescence 635 nm; higher = more signal; also: the record names both GSK3A and GSK3B
# [7] = molecular target: Epidermal growth factor receptor (Homo sapiens) (UniProt P00533); assay: EGFR binders on small-molecule microarrays, primary screen, biochemical, small-molecule microarray, 635 nm fluorescence (AID 1104); settings: EGFR binding, higher = more signal;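 also: score merges 667 nm emission intensity with spot signal to noise over triplicate slides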
# Chain of Epidermal growth factor receptor (Homo sapiens) (P00533 whole entry, looked up): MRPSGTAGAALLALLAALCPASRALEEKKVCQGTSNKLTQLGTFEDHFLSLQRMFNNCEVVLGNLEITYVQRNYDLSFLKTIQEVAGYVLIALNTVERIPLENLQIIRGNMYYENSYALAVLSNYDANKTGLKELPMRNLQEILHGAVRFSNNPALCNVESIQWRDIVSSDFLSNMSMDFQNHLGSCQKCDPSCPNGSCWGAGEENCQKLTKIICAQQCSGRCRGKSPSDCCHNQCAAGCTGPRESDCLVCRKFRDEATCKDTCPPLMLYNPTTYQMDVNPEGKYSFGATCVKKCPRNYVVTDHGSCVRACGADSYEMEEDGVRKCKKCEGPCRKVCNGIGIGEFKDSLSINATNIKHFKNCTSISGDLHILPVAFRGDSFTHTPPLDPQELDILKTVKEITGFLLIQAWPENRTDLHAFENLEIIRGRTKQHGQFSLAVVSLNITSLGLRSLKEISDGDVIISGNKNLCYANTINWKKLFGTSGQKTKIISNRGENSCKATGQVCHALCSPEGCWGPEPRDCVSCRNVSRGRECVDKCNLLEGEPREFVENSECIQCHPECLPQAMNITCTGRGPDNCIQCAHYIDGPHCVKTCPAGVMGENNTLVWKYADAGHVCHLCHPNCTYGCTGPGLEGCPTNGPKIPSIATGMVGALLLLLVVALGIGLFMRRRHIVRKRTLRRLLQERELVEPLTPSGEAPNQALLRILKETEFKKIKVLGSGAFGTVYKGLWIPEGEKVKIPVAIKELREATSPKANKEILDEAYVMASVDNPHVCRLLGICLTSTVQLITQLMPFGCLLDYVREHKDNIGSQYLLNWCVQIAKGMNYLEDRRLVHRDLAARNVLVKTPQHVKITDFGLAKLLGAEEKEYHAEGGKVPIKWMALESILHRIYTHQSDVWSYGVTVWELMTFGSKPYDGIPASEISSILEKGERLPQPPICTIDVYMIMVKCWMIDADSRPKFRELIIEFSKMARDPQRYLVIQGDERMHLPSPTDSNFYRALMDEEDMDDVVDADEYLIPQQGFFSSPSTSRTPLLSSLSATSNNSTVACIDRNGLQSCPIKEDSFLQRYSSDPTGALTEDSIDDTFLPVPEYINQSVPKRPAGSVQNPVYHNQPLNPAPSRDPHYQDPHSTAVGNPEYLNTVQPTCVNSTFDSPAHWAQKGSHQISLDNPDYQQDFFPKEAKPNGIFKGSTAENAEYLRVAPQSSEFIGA
# [8] = molecular target: Follistatin-related protein 3 (Homo sapiens) (UniProt O95633); assay: FSTL3 binders on small-molecule microarrays, primary screen, biochemical, small-molecule microarray, 635 nm fluorescence (AID 1105); settings: FSTL3 binding, higher = more signal;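 also: score merges emission near 667 nm and signal to noise per printed spot across three slides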
# Chain of Follistatin-related protein 3 (Homo sapiens) (O95633 whole entry, looked up): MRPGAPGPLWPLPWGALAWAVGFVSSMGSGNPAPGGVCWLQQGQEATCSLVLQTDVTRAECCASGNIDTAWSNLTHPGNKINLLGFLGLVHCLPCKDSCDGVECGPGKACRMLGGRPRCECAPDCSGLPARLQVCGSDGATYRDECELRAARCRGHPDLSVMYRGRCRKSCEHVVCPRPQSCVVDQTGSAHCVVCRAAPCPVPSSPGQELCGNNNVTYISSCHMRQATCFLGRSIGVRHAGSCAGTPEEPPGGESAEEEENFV
# [9] = molecular target: Dickkopf-related protein 1 (Homo sapiens) (UniProt O94907); assay: DKK1 binders on small-molecule microarrays, primary screen, biochemical, small-molecule microarray, 635 nm fluorescence scan (AID 1106); settings: DKK1 binding, higher = more signal;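 also: score merges emission near 667 nm with signal to noise over three replicate slides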
# Chain of Dickkopf-related protein 1 (Homo sapiens) (O94907 whole entry, looked up): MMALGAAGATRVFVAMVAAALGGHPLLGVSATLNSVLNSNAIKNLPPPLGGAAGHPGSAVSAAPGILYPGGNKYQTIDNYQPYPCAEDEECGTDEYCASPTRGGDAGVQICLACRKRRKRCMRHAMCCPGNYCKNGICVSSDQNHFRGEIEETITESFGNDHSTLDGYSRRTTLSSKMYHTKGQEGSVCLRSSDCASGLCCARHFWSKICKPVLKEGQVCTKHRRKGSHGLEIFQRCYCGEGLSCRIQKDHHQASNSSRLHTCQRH
# [10] = test system: Inhibin beta A chain (activin A); assay: INHBA (activin A) binders on microarrays, primary screen, biochemical, small-molecule microarray, 635 nm fluorescence scan (AID 1107); settings: small-molecule microarray binding, higher = more signal;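 also: mouse activin A protein probed at 4.33 µg/mL on printed slides; score merges bound-protein fluorescence near 667 nm with spot signal-to-noise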
# [11] = test system: Human papillomavirus type 1a protein E7 (residues 44-93); assay: HPV1a E7 fragment binders on microarrays, primary screen, biochemical, small-molecule microarray, residues 44-93, 635 nm fluorescence (AID 1108); settings: small-molecule microarray binding, fluorescence 635 nm; higher = more signal;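 also: E7 fragment applied at 1 µg/mL in TBST for 1 h at 4 C; score combines spot fluorescence with its signal to noise ratio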
# [12] = modulators of HCV replicon luciferase signal, primary screen, HCV replication inhibitor project, Huh7 cells, luciferase reporter (AID 1109); settings: 48 h, higher = more signal;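 also: huh7 hepatoma cells harbouring a luciferase neomycin HCV replicon reporter; luciferase luminescence as measure of HCV replicon replication; test concentration not given here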
# [13] = molecular target: Left-right determination factor 2 (Homo sapiens) (UniProt O00292); assay: LEFTY2 binders on small-molecule microarrays, primary screen, biochemical, small-molecule microarray, 635 nm fluorescence scan (AID 1110); settings: LEFTY2 binding, higher = more signal
# Chain of Left-right determination factor 2 (Homo sapiens) (O00292 whole entry, looked up): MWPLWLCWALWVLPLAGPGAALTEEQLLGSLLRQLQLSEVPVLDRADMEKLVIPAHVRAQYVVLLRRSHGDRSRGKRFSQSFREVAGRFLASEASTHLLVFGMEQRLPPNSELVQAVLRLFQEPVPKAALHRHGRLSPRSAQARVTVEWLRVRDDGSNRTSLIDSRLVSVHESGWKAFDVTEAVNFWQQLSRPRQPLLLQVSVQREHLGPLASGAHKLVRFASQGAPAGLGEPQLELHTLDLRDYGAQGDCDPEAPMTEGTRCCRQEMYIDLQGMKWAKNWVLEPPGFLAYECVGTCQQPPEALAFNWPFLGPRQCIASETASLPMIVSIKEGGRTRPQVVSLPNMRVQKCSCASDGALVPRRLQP
# [14] = molecular target: Calmodulin-1 (Homo sapiens) (UniProt P0DP23); assay: CALM1 binders on microarrays, EGTA buffer, profiling panel, biochemical, small-molecule microarray, Cy5-labelled CALM1 (AID 1111); settings: Cy5-CALM1 binding fluorescence, higher = more signal;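 also: labelled calmodulin applied in Tris saline Tween buffer holding calcium plus EGTA and DTT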
# [15] = molecular target: Calmodulin-1 (Homo sapiens) (UniProt P0DP23); assay: calcium-bound CALM1 binders on microarrays, profiling panel, artefact control for SMM control-protein annotation, biochemical, small-molecule microarray, Cy5-labelled CALM1, plus calcium (AID 1112); settings: Cy5-CALM1 binding fluorescence, higher = more signal;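 also: score merges spot fluorescence with signal to noise from triplicate slides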
# [16] = small-molecule microarray binders of probe aWnt5a, primary screen, biochemical, biotinylated probe, 635/667 nm fluorescence (AID 1113); settings: higher = more signal;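 also: score merges 667 nm fluorescence intensity with signal-to-noise per printed feature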
# [17] = small-molecule microarray binders of probe aShh, primary screen, biochemical, biotinylated probe, 635/667 nm fluorescence (AID 1114); settings: higher = more signal;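 also: probe is biotin-labelled aShh protein from a stem cell growth factor screen; measures binding of labelled protein to compounds printed on the slide; score merges feature fluorescence at 667 nm with signal-to-noise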
# [18] = small-molecule microarray binders of probe aNog, primary screen, biochemical, biotinylated probe, 635/667 nm fluorescence (AID 1115); settings: higher = more signal;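 also: probe is biotinylated aNog protein used at 0.15 µg/mL for 1 h at 4 C; z-score combines 667 nm fluorescence of each spot with its signal to noise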
# [19] = molecular target: Torsin-1A-interacting protein 1 (Homo sapiens) (UniProt Q5JTV8); assay: LAP1 binders from COS7 cell lysate, primary screen, small-molecule microarray, 635/667 nm fluorescence (AID 1116); settings: COS7-hLAP1 lysate binding, 635 nm fluorescence, higher = more signal
# Chain of Torsin-1A-interacting protein 1 (Homo sapiens) (Q5JTV8 whole entry, looked up): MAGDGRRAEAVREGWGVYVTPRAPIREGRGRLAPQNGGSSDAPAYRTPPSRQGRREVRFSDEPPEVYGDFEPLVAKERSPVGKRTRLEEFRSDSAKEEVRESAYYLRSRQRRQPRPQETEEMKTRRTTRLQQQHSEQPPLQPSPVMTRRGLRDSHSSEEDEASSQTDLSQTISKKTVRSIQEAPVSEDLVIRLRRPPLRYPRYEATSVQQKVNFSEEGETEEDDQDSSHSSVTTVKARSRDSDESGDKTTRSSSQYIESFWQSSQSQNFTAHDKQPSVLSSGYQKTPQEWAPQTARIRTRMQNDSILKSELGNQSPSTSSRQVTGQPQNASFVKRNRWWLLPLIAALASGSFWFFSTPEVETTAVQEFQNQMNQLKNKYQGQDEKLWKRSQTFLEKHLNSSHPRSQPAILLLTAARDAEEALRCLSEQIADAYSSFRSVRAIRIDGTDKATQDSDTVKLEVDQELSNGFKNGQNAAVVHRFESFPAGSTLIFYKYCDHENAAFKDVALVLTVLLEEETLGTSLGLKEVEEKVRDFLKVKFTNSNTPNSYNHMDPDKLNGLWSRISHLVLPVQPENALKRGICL
# [20] = molecular target: Alpha-bungarotoxin (Bungarus multicinctus) (UniProt P60615); assay: alpha-bungarotoxin binders on microarray, profiling panel, artefact control for SMM control protein annotation, biochemical, small-molecule microarray, Alexa647 label, 635/667 nm fluorescence (AID 1117); settings: alpha-BTX-A647 binding fluorescence, higher = more signal
# Chain of Alpha-bungarotoxin (Bungarus multicinctus) (P60615 whole entry, looked up): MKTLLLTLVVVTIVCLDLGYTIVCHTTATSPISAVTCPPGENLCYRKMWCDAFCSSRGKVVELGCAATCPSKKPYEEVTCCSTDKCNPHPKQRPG
SMILES,composite z-score [1],composite z-score [2],composite z-score [3],z-score [4],composite z-score [5],composite z-score [6],composite z-score [7],composite z-score [8],composite z-score [9],composite z-score [10],composite z-score [11],z-score [12],composite z-score [13],composite z-score [14],composite z-score [15],composite z-score [16],composite z-score [17],composite z-score [18],composite z-score [19],composite z-score [20]
CCOC(=O)NN=C1C[C@@H](O)[C@@H](O)[C@@H]2[C@@H]3C(=O)N(C[C@@H]4CCCO4)C(=O)[C@@H]3CC[C@H]12,0.348,-0.0748,-0.317,0.488 (inactive),0.515,0.417,0.401,0.264,0.504,0.17,0.463,-0.0078,0.828,-0.47,-0.593,-0.169,-0.0146,-0.166,0.998,-0.213
CCOC(=O)[C@H](CC(C)C)NC(=O)CCC1CC(OC(=O)NCCc2ccc(F)cc2)CC2(CCCC(COC(=O)NCCCN3CCCC3=O)O2)O1 (stereo not given in full),-0.0927,-0.234,-0.509,0.764 (inactive),0.93,0.519,0.261,0.572,0.946,-0.131,0.681,-1.2,0.491,0.116,-0.0004,0.0108,-0.2,-0.451,0.422,1.54
CON=C(C)CCN1CCc2nc(-c3ccccc3)c(-c3ccccc3)cc2C1,0.689,-0.104,0.173,-0.316 (inactive),-0.0075,-0.478,0.629,0.272,0.468,1.25,-0.539,-4.3,-0.117,0.709,0.0504,-0.219,-0.0011,0.107,0.0735,-0.107
C[C@H]1CC[C@@H](C(=O)O)N[C@@H]1c1ccc(C#Cc2ccccc2)cc1,0.194,0.0274,-0.273,0.29 (inactive),1.24,1.1,0.935,1.31,1.07,1.01,0.942,-4.69,0.753,0.119,-0.332,-0.0203,-0.154,-0.256,0.666,0.966
CC1(C)O[C@H]2O[C@H]([C@H](O)CON=C3[C@H]4CCn5c(=O)n(-c6ccccc6)c(=O)n5[C@H]4[C@H](O)[C@@H]4O[C@H]34)[C@H](O)[C@H]2O1,0.378,-0.179,-0.181,0.407 (inactive),0.174,0.085,0.249,0.422,0.0043,0.695,-1.32,-0.0374,0.257,0.759,0.118,-0.0748,-0.501,0.222,-0.144,0.168
CCCCOC(OCCCC)C(O)CSc1ccc2ccccc2c1 (stereo not given),0.302,0.166,-0.392,-0.0185 (inactive),0.379,0.68,0.549,0.589,0.486,0.251,0.711,0.0395,0.64,-0.24,-0.19,-0.0441,0.171,-0.0281,0.506,0.086
CC(C)[C@@H](OCc1ccccc1)[C@H](C)CON=C1[C@H]2CCn3c(=O)n(-c4ccccc4)c(=O)n3[C@H]2[C@H](O)[C@@H]2O[C@H]12,0.552,-0.0364,-0.562,3.43 (inactive),0.785,0.227,0.329,0.0089,1.24,0.236,0.416,-4.23,0.677,-0.404,-0.366,-0.147,-0.134,-0.124,-0.005,0.251
CCOC(=O)[C@H](Cc1ccccc1)NC(=O)CCC1CC(OC(=O)NCc2cccc3ccccc23)CC2(CCCC(COC(=O)NCCOc3ccccc3)O2)O1 (stereo not given in full),1.2,-0.351,-0.477,-1.82 (inactive),0.441,0.974,0.575,0.579,0.504,0.011,1.35,-0.795,0.628,0.653,-0.378,-0.176,-0.493,-0.347,0.166,0.594
CC(CCC(=O)OC[C@H]1O[C@H](C#Cc2ccccc2)C=C[C@@H]1Oc1ccc(C)cc1)=NOC(C)CN1CCCCc2nc(C)c(C)cc21 (stereo not given in full),0.508,-0.241,0.159,-0.176 (inactive),0.0616,-0.555,-0.598,-0.159,0.191,0.69,0.686,-1.17,-0.132,-0.19,0.571,-0.197,-0.0626,-0.257,-0.0043,1.53
CCOC(=O)[C@H](Cc1ccccc1)NC(=O)CCC1CC(OC(=O)NCc2ccc3c(c2)OCO3)CC2(CCCC(COC(=O)NCCc3ccc(Cl)cc3)O2)O1 (stereo not given in full),0.667,-0.188,-0.509,-2.3 (inactive),0.471,1.27,0.549,0.69,0.531,0.0209,1.14,0.615,0.619,0.534,-0.397,-0.124,0.0756,0.0308,-0.0764,0.337
CC(=O)OC[C@H]1O[C@H](CC=NOC[C@@H](O)[C@H]2O[C@@H]3OC(C)(C)O[C@@H]3[C@H]2O)C=C[C@@H]1OC(C)=O,0.8,-0.0771,-0.351,-0.136 (inactive),0.771,0.529,0.317,0.451,0.375,-0.115,0.836,-0.041,0.439,0.699,0.249,-0.0735,0.179,-0.189,0.51,1.32
